# Screens from PubChem BioAssay.
# CYP2C9 activ: increases human cytochrome P450 2C9 activity; P11712; recombinant CYP2C9, luciferin-H conversion, luminescence; stronger effect = higher value; factor 1 = untreated enzyme, 0 = blocked; activation factor at 5 µM; hit rate 1.4% among 96,000; AID 1024;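 active = activation factor of 2 or more for CYP2C9 at a 5 µM dose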;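 also: 0 = sulfaphenazole-blocked wells and 1 = vehicle-only wells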
# Cav32 inh: blocks human Cav3.2 T-type calcium channel; O95180; Cav3.2-expressing cells, Fluo-4 calcium fluorescence FDSS; stronger effect = lower value; B-score at 10 µM; hit rate 4% among 100,000;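 active = single-dose well whose peak fluorescence ratio is a statistical outlier from its plate by either plate-standardised score or position-corrected B-score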
# CYP2C19 inhib: human CYP2C19 inhibition; inhibition, % at 5 µM; hit rate 21% among 96,000; CYP2C19 Supersomes, luciferin-H EGE luminescence, 30 min; AID 778; P33261;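 active = CYP2C19 inhibition above a set limit at 5 µM in the primary screen, cut at about 50% in these data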;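 also: plate controls were negative control wells for no effect and 2.5 mM tranylcypromine positive control for full effect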
# CYP2C19 act: cytochrome P450 2C19 (human) activation; recombinant CYP2C19, luciferin-H EGE luminescence; stronger effect = higher value; 0 = fully inhibited enzyme, 1 = untreated enzyme; activation factor at 5 µM; 96,000 tested, under 10 active; AID 1025;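 active = activation factor of at least 2 at 5 µM in the primary screen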;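 also: 0 = wells with 2.5 mM tranylcypromine and 1 = vehicle-only wells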
# CYP2C9 inh: blocks human cytochrome P450 2C9. hit rate 20% among 96,000. P11712. inhibition, % at 5 µM. CYP2C9 Supersomes, luciferin-H conversion, luminescence;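 active = blocking of liver enzyme CYP2C9 beyond about 50% at 5 µM, limit read from the data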
# Numbers without * were called inactive; · = no result shown. Only some compounds are listed: those with a hit (about 27% of all), similar ones and a draw of the others.
SMILES,CYP2C9 activ,Cav32 inh,CYP2C19 inhib,CYP2C19 act,CYP2C9 inh
Cc1nnsc1SCC(=O)O,1.2,-0.15,-7,1.1,-16
COc1ccc(Cl)cc1NC(=O)COC(=O)/C=C/c1c(C)nn(C2CCS(=O)(=O)C2)c1Cl (stereo unspecified),1.1,0.49,-5,1,-13
Brc1ccc2c(c1)C(c1ccc(N3CCOCC3)cc1)=NNC(c1cccs1)=N2,0.5,-1.8,41,0.6,50
COc1nc(N(C)C)nc(N(OC)S(=O)(=O)c2ccccc2Cl)n1,0.3,2.8,90*,0.1,72*
CCn1c(COc2ccccc2C)nnc1SCC(=O)CC(=O)Nc1ccccc1OC,2.5*,-4.9*,43,0.6,-155
CCN(CC)c1nc(OCCNC(=O)Nc2ccccc2)nc(N(CC)CC)n1,0.1,-10*,48,0.5,88*
COc1ccccc1CN(Cc1nc2ccccc2c(=O)[nH]1)S(=O)(=O)c1ccc(C)cc1,0.3,0.012,70*,0.3,74*
Brc1ccc(-c2nc3ncccn3c2NC2CCCCC2)o1,0.4,-1.5,48,0.5,56*
COCCNC(=O)C1=C(N)C(C(=O)Nc2ccc(C)c(S(=O)(=O)N3CCCCC3)c2)SC1=Nc1ccc(C)cc1C (stereo unspecified),0.2,-2.8,24,0.8,75*
CCCc1nc(N2CCOCC2)c(C#N)c2c1CCCC2,0.3,-2.7,82*,0.2,72*
COc1ccc(-c2cnc(SCC(=O)Nc3nc(C(C)(C)C)cs3)n2Cc2ccco2)cc1,·,-5.7*,·,·,·
N#Cc1nc(-c2ccc(Cl)cc2)oc1N1CCCCC1,0.7,0.057,17,0.8,31
COc1ccc(C2C3=C(CCCC3=O)Nc3c(-c4ccccc4)c(C)nn32)cc1 (stereo unspecified),0.6,-3,71*,0.3,35
Cc1ccc(S(=O)(=O)NC(=O)Nc2nnc(C3CC3)s2)cc1,0.9,0.046,5,1,5
O=C(CC1(O)C(=O)N(Cc2ccc3c(c2)OCO3)c2ccccc21)c1ccccc1 (stereo unspecified),1,-3,48,0.5,3
COC(=O)c1cc(COc2ccc3c4c(c(=O)oc3c2)CCCC4)c(C)o1,0.9,·,3,1,7
COc1ccc(CN2CCC(C(=O)NCCc3ccc(OC)c(OC)c3)CC2)c(OC)c1,0.9,0.77,6,0.9,13
COC(=O)CSc1nnc(-c2ccc(S(=O)(=O)N3CCC(C)CC3)cc2)o1,0.9,-0.48,2,1,6
CCOc1ccccc1NC(=O)C1CCN(c2ccc(S(=O)(=O)N3CCCC3)cc2)CC1,0.5,-0.58,44,0.6,54*
COCC(C)OC(=O)C(C#N)c1nc2ccccc2nc1N1CCN(Cc2ccccc2)CC1 (stereo unspecified),0.1,-6.1*,74*,0.3,90*
O=[N+]([O-])c1ccccc1/C=N/Nc1nccnc1Cl,1,0.34,28,0.7,-3
O=C(O)c1ccc(-c2cccc(Cl)c2)o1,·,-0.39,·,·,·
Clc1ccc(OCc2nc(-c3ccncc3)no2)cc1,0.1,0.22,95*,0,95*
Cc1ccc(-c2ccc3c(c2)S(=O)(=O)c2ccccc2C3=O)cc1,·,-0.29,·,·,·
O=C(CCCCCN1C(=O)c2ccccc2C1=O)Nc1ccc2c(c1)OCCO2,0.2,-0.028,71*,0.3,76*
SMILES,CYP2C9 activ,Cav32 inh,CYP2C19 inhib,CYP2C19 act,CYP2C9 inh
CCOC(=O)c1ccccc1NC(=O)c1ccc(N(C)S(C)(=O)=O)cc1,0.7,-0.33,33,0.7,28
CCCC1=Nc2cc(C(=O)NCCCOCC)ccc2Sc2ccccc21,0.6,-6*,30,0.7,44
Clc1cccc(Oc2ncc(CN3CCOCC3)s2)c1,0.8,-1.4,82*,0.2,16
Cc1ccc(-c2nc(NC(=O)c3nn(C)cc3[N+](=O)[O-])sc2C)cc1C,0.5,·,-4,1,54*
COC(=O)c1cccc(NC(=O)CCCOc2cccc(C)c2)c1,0.4,-2.3,76*,0.2,58*
O=C1c2ccccc2-c2c1cccc2C(=O)N1CCOCC1,·,0.57,·,·,·
COc1cc2nc(SCC(=O)NCc3ccco3)n(Cc3ccc(Cl)cc3)c(=O)c2cc1OC,·,-0.99,·,·,·
COc1ccc(-n2cc(C(=O)c3cc4ccccc4oc3=O)c(C(C)=O)n2)cc1,1,0.29,-14,1.1,-4
O=C(CSc1nnc(-c2ccc(Cl)s2)o1)N1CCOCC1,1.1,·,-4,1,-10
CC1CCCCC1NC(=O)COC(=O)c1ccc(N(C)C)cc1 (stereo unspecified),0.6,0.34,91*,0.1,41
